Laboratory results taken from PubChem BioAssay AID493203 (National Center for Advancing Translational Sciences (NCATS), 2011).
Records with an inconclusive call do not appear. Activity calls are given as the source filed them. Calls follow the shape of the dose curve; as a rule, active = well fitted activation curve with a large enough effect; inconclusive = small, poorly fitted or top-dose-only effect; inactive = flat fitted curve, though single readings scatter.

Experiment: qHTS Assay for NPC1 Promoter Activators: Initial hit validation from the primary screen;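 as to activity, positive = activation: reporter driven by the mutant form of the NPC1 promoter; % of control where 0% means no effect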
Details: Huh7 NPC1 promoter-luciferase reporter, luminescence, 24 h; series mostly up to 46.1 µM; activity, positive = activation: at the top concentration
In short: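 Promoter activation measured as luciferase luminescence (Amplite reagent, 10 minutes ambient) after 24 hours' compound exposure at 37C. Cells: NPC1-luciferase Huh7, 1500 per well, reduced-serum OP-MEM I plus 10% FBS.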
Potency is read from the fitted curve at half-maximal effect.

Row | Compound | Potency | activity, positive = activation
1 | COc1ccc(-c2cc(C(=O)Nc3ccccc3F)on2)cc1 | 31500 nM (active) | 
2 | O=C(CCCN1C(=O)C(c2ccccc2)Oc2cccnc21)Nc1ccccc1Cl (stereo not drawn) |  | -11.5% (inactive)
3 | CCCOC(=O)Cn1cnc2scc(-c3ccc(OC)cc3)c2c1=O |  | -5.85% (inactive)
4 | Cc1cc(C)c2c(N)c(C(=O)Nc3ccc([N+](=O)[O-])cc3)sc2n1 | 396 nM (active) | 
5 | O=C(NCC1CCCO1)C(c1ccc(F)cc1)N(Cc1ccc2c(c1)OCO2)C(=O)c1ccc(CN2CCOCC2)o1 (stereo not drawn) |  | 3.75% (inactive)
6 | NNC(=O)c1cccc(S(=O)(=O)Nc2cc(Cl)ccc2Cl)c1 |  | 2.99% (inactive)
7 | COc1ccc(NC(=O)CN(C)C(=O)c2ccc(=O)[nH]c2)cc1 |  | 0.198% (inactive)
8 | Cc1nc(-c2ccc(S(=O)(=O)Oc3ccc(Cl)cc3Cl)s2)cs1 |  | -17.2% (inactive)
9 | COC(=O)c1ccccc1S(=O)(=O)NNC(=O)Nc1ccccc1 | 12500 nM (active) | 
10 | Cc1ccc(NC(=O)NC(=O)c2ccccc2)cc1F | 499 nM (active) | 
11 | O=C(CCNC(=O)c1ccc(Br)o1)NCc1ccc(Cl)cc1 |  | -0.949% (inactive)
12 | CN(C)/C=N/c1c(C#N)cnn1-c1nc2ccccc2s1 |  | 20% (inactive)
13 | Cc1ccccc1NC(=O)CSc1ccc(-c2cccnc2)nn1 |  | -0.999% (inactive)
14 | COc1cccc(C2Nc3ccccc3NC3=C2C(=O)CC(C)(C)C3)c1 (stereo not drawn) |  | 8.81% (inactive)
15 | COc1ccc(-c2nnc(SCC(=O)/C(C#N)=C(\C)N)o2)cc1 | 223 nM (active) | 
16 | O=C(CCCOc1ccc(Cl)cc1)N1CCCCC1 | 25000 nM (active) | 
17 | CCOC(=O)CSc1nc2cc3c(cc2cc1C#N)OCO3 | 888 nM (active) | 

Row | Compound | Potency | activity, positive = activation
18 | O=C(Nc1nc2ccc(F)cc2s1)c1ccc(N2CCCC2=O)cc1 | 141 nM (active) | 
19 | CCOc1cc(C2C(C#N)=C(N)Oc3n[nH]c(C)c32)ccc1OCCN1CCOCC1 (stereo not drawn) |  | -5.42% (inactive)
20 | COc1ccc(C2(CNC(=O)/C=C/c3ccco3)CCCC2)cc1OC |  | -3.56% (inactive)
21 | CCCCCCOc1ccc(OC(=O)c2cccnc2)cc1 | 19900 nM (active) | 
22 | O=C(C[N+]1(CC#Cc2ccccc2)CCCCC1)c1ccccc1 |  | -0.776% (inactive)
23 | O=C(/C=C/c1ccco1)NCC1OCCc2ccccc21 (stereo not drawn) |  | 2.53% (inactive)
24 | Cc1ccc(C)c(Nc2cc(C)nc3ncnn23)c1 |  | -7.93% (inactive)
25 | Cc1ccccc1NC(=O)Cc1nc(COC(=O)CC(C)c2ccccc2)cs1 (stereo not drawn) |  | -6.35% (inactive)
26 | O=C(C1COc2ccccc2O1)N1CCN(S(=O)(=O)c2ccccc2)CC1 (stereo not drawn) |  | -2.48% (inactive)
27 | CCCCn1c(Nc2ccc(OC)cc2)nc2ccccc21 |  | 8.4% (inactive)
28 | CC(C)C(NC(=O)c1ccc([N+](=O)[O-])cc1Cl)C(=O)N1CCCC1 (stereo not drawn) |  | 3.15% (inactive)
29 | O=C(c1cccc(Oc2ccc([N+](=O)[O-])cc2)c1)N1CCOCC1 |  | -1.18% (inactive)
30 | CCCCc1cc(=O)oc2cc(OCC(=O)N3CCOCC3)ccc12 |  | 5.92% (inactive)
31 | CC(=O)NC(CCCN1C(=O)c2ccccc2C1=O)c1nnn(C)n1 (stereo not drawn) |  | 0.69% (inactive)
32 | CCC(=O)Nc1cc(-c2cc3ccccc3oc2=O)ccc1OC | 1120 nM (active) | 
33 | S=C1NCN(CCc2ccccc2)CN1Cc1ccccc1 |  | 1.9% (inactive)
